Screening data deposited in PubChem BioAssay by several laboratories.
This is a sample that favours compounds with a hit; in the whole collection about 1.3% have one here.
3CLpro inhibitor: SARS-CoV 3CLpro protease inhibition; P0C6X7; recombinant SARS-CoV 3CLpro, quenched FRET peptide cleavage; inhibition, % at 6 µM; 290,000 compounds, 0.14% hits; in the data active = inhibition above about 12%
Sa ugtP lethal: compounds lethal to S. aureus RN4220 ugtP deletion mutant; OD600 growth, 16 h; growth inhibition, % (test concentration not listed); 330,000 compounds, 0.54% hits; in the data active = growth inhibition above about 68%;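 also: plate controls were untreated wells for no effect and antibiotic for full effect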
RN4220 kill: S. aureus RN4220 growth inhibition | OD600, 16 h | inhibition, % (concentration not given with the values) | 330,000 compounds, 0.33% hits | AID 1259311; in the data active = inhibition above about 85%;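 also: plate controls were untreated cells for no effect and reference antibiotic for full effect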
BJeLR lethal: BJeLR cell viability loss; AID 1554; 300,000 compounds, 0.17% hits; inhibition, % (no concentration beside the values); BJeLR (HRASV12) viability, CellTiter-Glo ATP luminescence, 48 h; in the data active = inhibition above about 50%; inconclusive = no clear call, values can overlap the other calls
PfHsp40 yeast: rescue of PfHsp40-mediated yeast toxicity; S. cerevisiae expressing PfHsp40, growth rescue, ATP luminescence; growth rescue, % at 12.5 µM; 340,000 compounds, 0.68% hits; in the data active = growth rescue above about 28%, passing the limit was not always enough; inconclusive = no clear call, values can overlap the other calls;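 also: yeast W303a lacking pdr1 and pdr3 grown in galactose medium; growth measured after three days at 30 °C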
Starred values were filed as active, the others as inactive; ? = inconclusive; nt = not tested or not shown; ! = not active in a repeat.

SMILES | 3CLpro inhibitor | Sa ugtP lethal | RN4220 kill | BJeLR lethal | PfHsp40 yeast
O=C(CSc1nc2ccccc2[nH]1)NN=C/C=C\c1ccccc1[N+](=O)[O-] | nt | 97* | 98* | nt | nt
Cc1[nH]nc(SCC(=O)N2CCCCCC2)c1[N+](=O)[O-] | 4 | 4 | 0 | -16 | 49*
O=C(CCCNc1ccccc1)NN=Cc1cccs1 | nt | -1 | 3 | nt | nt
O=C(NN=Cc1cccc2ccccc12)C1CC1 | nt | -4 | -3 | nt | -1
O=C(NNc1c(Cl)cc(Cl)cc1Cl)c1cccc([N+](=O)[O-])c1 | 2 | -9 | 2 | -2 | 192*
CC1=CC(=O)C=C(C)C1=NOc1ccccc1[N+](=O)[O-] | 6 | -3 | 1 | 51* | 0
CC[n+]1c(/C=C/c2ccc(OC)c(OC)c2)ccc2ccccc21 | 5 | 4 | 1 | 0 | -2
CC(=O)N1c2ccc(S(=O)(=O)NCC3CCC(C(=O)N(C)Cc4ccccc4)CC3)cc2CC1C (stereo unspecified) | 3 | 7 | 4 | 14 | -1
NC1=NC[C@@H](Cc2ccc(O)cc2)N1CCC12CC3CC(CC(C3)C1)C2 | nt | nt | nt | 1 | 48*
O=C(CSc1ccc(-c2ccccn2)nn1)c1ccc([N+](=O)[O-])cc1 | -4 | -4 | 2 | 14 | 95*
CCn1c(=O)c(CCC(=O)N2CCN(c3ccccn3)CC2)c(C)c2c(C)nn(-c3ccccc3)c21 | 5 | -6 | 2 | -13 | 45*
CCN(CC)C(=O)CSc1nc(C)cc(C)c1C#N | -3 | 7 | 2 | 6 | -2
COC(=O)NCc1cccc(CNC(=O)OC)c1 | 4 | 2 | 4 | 12 | -1
N#CC1=C(N)C(C#N)(C#N)C2(C(=O)Nc3ccccc32)C2CCCC=C12 (stereo unspecified) | 0 | -15 | 17 | -14 | 30*
CC1Oc2ccccc2C=C1C=NNc1ccc(C(=O)O)cc1 (stereo unspecified) | nt | 51 | 48 | nt | nt
CCCCCCCCCn1c2c(c(=N)c3c1CCC3)CCC2 | 2 | 101* | 100* | 39 | -1
O=C(O)CCN1C(=O)/C(=C/c2cn(-c3ccccc3)nc2-c2cccs2)SC1=S | -2 | 93* | 38 | nt | nt
Cc1cc(C(=O)NN=Cc2ccc([N+](=O)[O-])s2)n[nH]1 | nt | 98* | 100* | nt | nt
S=C(NCc1ccccc1)Nc1ccc(Cl)cc1 | 8 | -1 | -3 | -1 | 1
Oc1ccccc1N=Nc1ccccc1O | 2 | 7 | 13 | 42 | 32*
CN1CCN(NC(=O)c2cc(-c3cccc(Cl)c3)nc3ccccc23)CC1 | 1 | 1 | -1 | 9 | -1
COc1ccc(C(C)=NNC(=O)CNC(=O)c2cccs2)cc1OC | nt | 2 | 2 | nt | nt
CSc1ccc(CCNC(=O)c2ccc(CS(=O)Cc3ccc(Cl)cc3)o2)cc1 (stereo unspecified) | 1 | 53 | -2 | 8 | 0
Oc1ccccc1C1SC(c2ccccc2O)SC(c2ccccc2O)S1 (stereo unspecified) | nt | 100* | 100* | nt | 32*
COc1cc(/C=C(\C#N)C(=O)NC2CCCCC2C)ccc1OS(=O)(=O)c1ccc(C)cc1 (stereo unspecified) | 6 | -1 | 5 | 84* | 0
SMILES | 3CLpro inhibitor | Sa ugtP lethal | RN4220 kill | BJeLR lethal | PfHsp40 yeast
O/N=C(\c1ccc(Cl)cc1)c1cc2ccccc2o1 | 7 | nt | nt | -1 | 641*
CCCCCCCCCCCC(=O)c1c(O)cccc1O | 2 | 100* | 100* | 2 | 165*
COc1ccc(-c2c[n+](CC(=O)OC3CC(C)CCC3C(C)C)c3n2CCC3)cc1 (stereo unspecified) | -1 | 100* | 100* | 19 | 1
CCCOc1ccc(C2C(C(=O)c3cc4ccccc4o3)=C(O)C(=O)N2c2cc(C)on2)cc1 (stereo unspecified) | 4 | nt | nt | -4 | 0
CCOC(=O)c1ccc(CNS(=O)(=O)c2c(C)ccc3nsnc23)o1 | -3 | -5 | -13 | 7 | 0
CC1=C(C)/C(=N\OS(=O)(=O)c2ccc(C)cc2)C=CC1=O | -1 | nt | nt | nt | 424*
NC(=O)c1c(-c2ccccc2)oc2ccc(O)cc12 | 1 | 1 | 0 | -1 | 0
Cc1ccc(-c2cc(C(=O)N3CCN(c4ccccc4O)CC3)c3ccccc3n2)o1 | -4 | -6 | 5 | 5 | 137*
Cc1ccn2c(Nc3ccc4c(c3)OCO4)c(-c3ccccn3)nc2c1 | 0 | 23 | 48 | -1 | 2
CCOC(=O)/C=C1\SCC(=O)N1CC(=O)Nc1ccc(C(C)C)cc1 | 7 | 1 | -1 | -1 | 1
COC(=O)C1=C(C)N(CC2CCCO2)C(=O)/C1=C\c1ccc(O)cc1 (stereo unspecified) | -2 | 6 | 1 | -10 | 0
Nc1ccc(N=Nc2ccccc2)c2ccccc12 | 0 | 7 | 3 | 1 | -1
COc1ccc(-c2nc(-c3ccc4c(c3)OCO4)[nH]c2-c2ccc(OC)cc2)cc1 | -3 | 87* | 16 | -5 | 3
CCOC(=O)Cc1csc(NC(NC(=O)CC)(C(F)(F)F)C(F)(F)F)n1 | -2 | 2 | -1 | 6 | 0
COc1cccc(C=Nn2nnnc2N)c1OCc1ccccc1Cl | nt | -15 | 6 | nt | nt
Cc1ccc(NNC(=O)c2ccno2)cc1C | 3 | 8 | 5 | -3 | -1
COC(=O)/C=C1\OC(c2ccccc2)=CC1=O | 4 | nt | nt | 3 | nt
Cc1ccccc1C(=O)NC1CCN(CC(=O)Nc2c(C)cccc2C)CC1 | 2 | -8 | -2 | -9 | -1
O=C(CSc1ccc(-c2ccccn2)nn1)N1CCCCC1 | -4 | nt | nt | -11 | 135*
Cc1cc(OCCn2cc(/C(N)=N/O)c3ccccc32)ccc1Cl | -2 | 93* | 11 | -9 | 1
CCC(=O)NCCN1CCN(C(=O)CC)CC1 | 7 | 3 | 4 | -5 | 1
COc1ccc(-c2csc3ncnc(N4CCN(S(=O)(=O)c5ccc(C(C)=O)cc5)CC4)c23)cc1 | nt | 0 | 7 | 5 | 3
COc1ccc2c(c1)c1nnc(SC)nc1n2C | -2 | 3 | 2 | 5 | 59*
O=c1c2ccccc2c(-c2ccc(O)cc2)nn1-c1cccc(C(F)(F)F)c1 | 6 | -9 | -4 | 0 | 240*
CC[n+]1ccc(/C=C/c2ccc(N(C)C)cc2)c2ccccc21 | -9 | 95* | 92* | nt | 4
CCCn1nc2cc(C(=O)NCCCCc3ccccc3)ccc2c1OCC | 0 | 10 | 10 | 10 | 3
CCS(=O)(=O)N1CCCC(C(=O)NCc2cccc(OC)c2)C1 (stereo unspecified) | -2 | -10 | 0 | -1 | 1
